Test results from PubChem BioAssay (NCATS).
Records with an inconclusive call do not appear. Active and inactive are the calls of the source. Unless noted, the call rests on the fitted dose curve; in most records, active means well fitted curve in the direction sought with a large enough effect; inconclusive means small, poorly fitted or top-dose-only effect, or another doubt; inactive means no such curve, though single readings can be large; an effect the other way counts as inactive or inconclusive.

Columns and labels:
[1] = molecular target: Pyruvate kinase (Leishmania mexicana) (UniProt Q27686); test: qHTS Validation Assay for Activators of Leishmania Mexicana Pyruvate Kinase (AID 959)
Pyruvate kinase (Leishmania mexicana), sequence (Q27686 2-499 E452W): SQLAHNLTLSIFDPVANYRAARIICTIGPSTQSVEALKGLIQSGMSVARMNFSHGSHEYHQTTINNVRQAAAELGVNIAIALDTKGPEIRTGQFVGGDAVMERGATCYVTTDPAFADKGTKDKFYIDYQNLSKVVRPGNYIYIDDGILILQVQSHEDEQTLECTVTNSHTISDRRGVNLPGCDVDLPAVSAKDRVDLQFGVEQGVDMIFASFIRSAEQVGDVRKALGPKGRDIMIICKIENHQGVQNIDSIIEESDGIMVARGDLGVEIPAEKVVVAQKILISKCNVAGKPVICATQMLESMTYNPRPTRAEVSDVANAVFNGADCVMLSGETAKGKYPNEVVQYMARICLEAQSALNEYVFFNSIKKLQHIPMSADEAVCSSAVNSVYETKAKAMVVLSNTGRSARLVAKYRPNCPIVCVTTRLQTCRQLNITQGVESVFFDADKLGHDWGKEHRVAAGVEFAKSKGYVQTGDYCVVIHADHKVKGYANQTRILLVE
Summary of the method: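 Eight-point qHTS titrations in triplicate, data normalized to DMSO neutral control. Reaction: 0.2 nM LmPYK E451W mutant, 0.5 mM PEP, 0.1 mM ADP, 7 mM MgCl2, pH 7.2, one hour at room temperature; luminescent ATP detection.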

[2] = qHTS Assay for Identification of Small Molecule Antagonists for Thrombopoietin (TPO) Signaling Pathway (AID 918); settings: TPO-dependent cell signaling reporter, antagonist mode; further: potency means the concentration at half of the fitted maximal effect; nearly all actives have a fitted effect of over 60% in size
Summary of the method: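 Inhibition read as reduced luciferase luminescence after 24 h at 37 C in IL-3-deprived Ba/F3 cells carrying human TPO receptor and GPIIb-promoter reporter, stimulated with 26 pM TPO (final, its EC50) alongside compound.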

[3] = molecular target: Lysosomal acid glucosylceramidase (Homo sapiens) (UniProt P04062); test: Glucocerebrosidase-p2 (AID 348; in the data active means potency below about 10 µM; further: potency means the concentration at half of the fitted maximal effect); settings: purified GBA, blue fluorogenic substrate, 40 min
Lysosomal acid glucosylceramidase (Homo sapiens), sequence (P04062 whole entry, looked up): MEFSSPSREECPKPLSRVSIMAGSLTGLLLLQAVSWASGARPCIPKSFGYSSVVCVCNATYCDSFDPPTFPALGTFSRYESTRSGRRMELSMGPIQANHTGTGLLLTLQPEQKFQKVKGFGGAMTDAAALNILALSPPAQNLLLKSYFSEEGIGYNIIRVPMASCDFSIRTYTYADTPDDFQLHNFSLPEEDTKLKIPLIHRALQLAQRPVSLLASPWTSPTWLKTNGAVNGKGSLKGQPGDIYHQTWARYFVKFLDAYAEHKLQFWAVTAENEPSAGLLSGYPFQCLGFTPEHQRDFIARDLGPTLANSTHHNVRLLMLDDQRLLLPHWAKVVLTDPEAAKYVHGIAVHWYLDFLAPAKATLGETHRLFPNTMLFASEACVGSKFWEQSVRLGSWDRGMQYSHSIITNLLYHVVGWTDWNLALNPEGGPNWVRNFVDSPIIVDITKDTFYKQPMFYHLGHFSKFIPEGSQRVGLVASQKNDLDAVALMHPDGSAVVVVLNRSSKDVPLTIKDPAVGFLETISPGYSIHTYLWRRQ
Summary of the method: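 Normal human glucocerebrosidase (0.2 nM) with blue fluorogenic substrate (80 uM final) in citrate/phosphate pH 5.9 with 10mM sodium taurocholate, 0.01% tween-20; 40 min RT, NaOH/glycine stop; fluorescence Ex 365/Em 440; AC50 from a titration from 0.6 nM upwards.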

[4] = qHTS profiling for inhibitors of Plasmodium falciparum (3D7) proliferation (AID 743322);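 further: infected erythrocytes exposed to compound for 72 h before lysis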; settings: P. falciparum 3D7 proliferation; at 28.7 µM (top of the series)
Summary of the method: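 Parasite DNA was quantified by SYBR Green I fluorescence (ex 485, em 535 nm) after overnight lysis in saponin/Triton buffer at room temperature. Cultures at 0.3% parasitemia and 2.5% hematocrit were first exposed to compound for 72 h at 37 C; signals were normalised to artemisinin (0.29 uM) and vehicle wells.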

[5] = qHTS profiling for inhibitors of Plasmodium falciparum (DD2) proliferation (AID 743323; call rule not given here); settings: lower = more inhibition; at 28.7 µM (top of the series)
Summary of the method: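 1536-well qHTS; infected RBCs 0.3% parasitemia/2.5% Hct final; cpd 72 h 37 C 5% CO2; lysis buffer + SYBR Green I, o/n RT dark; FI 485/535; norm. to 0.29 uM artemisinin and DMSO, plate-stack corrected.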

[6] = S16 Schwann cell PMP22 intronic element firefly luciferase assay (AID 624032); further: nearly all actives have a fitted effect of over 30% in size; further: potency means the concentration at half of the fitted maximal effect
Summary of the method: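 Luciferase reporter of PMP22 intronic-element expression in stably transfected S16 rat Schwann cells, read by ONE-Glo luminescence after 24 h compound exposure at 37 C. Activity scaled between DMSO (0%) and positive-control PTC124; concentration-effect curves quality-classified.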

[7] = S16 Schwann cell PMP22 intronic element beta-lactamase assay (AID 624044; calls by dose curve; further: nearly all actives have a fitted effect of over 15% in size)
Summary of the method: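 Beta-lactamase reporter under a PMP22 intronic regulatory element in stable S16 rat Schwann cells; 24 h compound exposure. 460 nm blue signal normalized between DMSO (0%) and potassium clavulanate, with 535 nm FRET tracking viability; curves classed by r2 and response.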

[8] = tested on: AA1029; test: qHTS profiling for inhibitors of Plasmodium falciparum proliferation (AID 504749); further: nearly all actives have a fitted effect of over 60% in size; further: potency means the concentration at half of the fitted maximal effect; settings: P. falciparum in erythrocytes, SYBR Green DNA, 72 h; series mostly up to 28.7 µM
Summary of the method: (§1)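 SYBR Green fluorescence of parasite DNA, read after lysis and overnight dark incubation, measured growth over 72 h in erythrocyte culture at 0.3% parasitemia and 2.5% hematocrit. Data normalised to DMSO and 0.29 uM artemisinin, with plate-drift correction.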

[9] = tested on: CP211; test: as above; settings: P. falciparum in erythrocytes, SYBR Green DNA, 72 h; series mostly up to 28.7 µM
Summary of the method: as §1

[10] = tested on: CP215; test: as above; settings: P. falciparum in erythrocytes, SYBR Green DNA, 72 h; series mostly up to 28.7 µM
Summary of the method: as §1

[11] = tested on: CP217; test: as above; settings: P. falciparum in erythrocytes, SYBR Green DNA, 72 h; series mostly up to 28.7 µM
Summary of the method: as §1

[12] = tested on: CP252; test: as above; settings: P. falciparum in erythrocytes, SYBR Green DNA, 72 h; series mostly up to 28.7 µM
Summary of the method: as §1

[13] = tested on: CP260; test: as above; settings: P. falciparum in erythrocytes, SYBR Green DNA, 72 h; series mostly up to 28.7 µM
Summary of the method: as §1

[14] = tested on: CP315; test: as above; settings: P. falciparum in erythrocytes, SYBR Green DNA, 72 h; series mostly up to 28.7 µM
Summary of the method: as §1

[15] = tested on: DIV14; test: as above; settings: P. falciparum in erythrocytes, SYBR Green DNA, 72 h; series mostly up to 28.7 µM
Summary of the method: as §1

[16] = tested on: DIV17; test: as above; settings: P. falciparum in erythrocytes, SYBR Green DNA, 72 h; series mostly up to 28.7 µM
Summary of the method: as §1

[17] = tested on: ICS; test: as above; settings: P. falciparum in erythrocytes, SYBR Green DNA, 72 h; series mostly up to 28.7 µM
Summary of the method: as §1

[18] = tested on: JCK; test: as above; settings: P. falciparum in erythrocytes, SYBR Green DNA, 72 h; series mostly up to 28.7 µM
Summary of the method: as §1

[19] = tested on: N140; test: as above; settings: P. falciparum in erythrocytes, SYBR Green DNA, 72 h; series mostly up to 28.7 µM
Summary of the method: as §1

[20] = tested on: TAB165; test: as above; settings: P. falciparum in erythrocytes, SYBR Green DNA, 72 h; series mostly up to 28.7 µM
Summary of the method: as §1

N#CC(C#N)=Cc1ccc([N+](=O)[O-])c(O)c1
active: Potency [1] 20 µM

CN1[C@@H]2CC[C@H]1CC(O[C@@H](c1ccccc1)c1ccc(Cl)cc1)C2 (stereo not given in full)
active: Potency [2] 12.6 µM

O=C1C2CCN(CC2)C1(CO)CO
inactive: Potency [3] > 11.4 µM

CCCCC[C@H]1C(=O)O[C@H](C)[C@H](NC(=O)c2cccc(NC=O)c2O)C(=O)O[C@@H](C)[C@@H]1OC(=O)CC(C)C
8.53%: activity, percent of control [5]
20.4%: remaining parasite growth % (stronger effect = lower value) [4]

O=C(O)c1ccccc1-c1c2cc(Br)c(=O)cc-2oc2[c]([Hg])c(O)c(Br)cc12
inactive: Potency [6] | Potency [7] | Potency [8] | Potency [9] | Potency [10] | Potency [11] | Potency [12] | Potency [13] | Potency [14] | Potency [15] | Potency [16] | Potency [17] | Potency [18] | Potency [19] | Potency [20]

CC(C)[C@@]1(NC(=O)[C@H]2CC3c4cccc5[nH]cc(c45)C[C@H]3N(C)C2)O[C@@]2(O)C3CCCN3C(=O)[C@@H](Cc3ccccc3)N2C1=O (stereo not given in full)
active: Potency [6] 5.1 µM | Potency [8] 3.16 µM | Potency [9] 6.01 µM | Potency [10] 5.36 µM | Potency [11] 3.98 µM | Potency [12] 3.98 µM | Potency [13] 3.16 µM | Potency [14] 9.53 µM | Potency [15] 0.953 µM | Potency [16] 0.849 µM | Potency [17] 0.447 µM | Potency [18] 7.94 µM | Potency [19] 0.447 µM | Potency [20] 0.562 µM
inactive: Potency [7]
